Data from PubChem BioAssay (NCI).
This is part of a sample that, as a whole, favours compounds with a hit. Of some 83,000 tested, about 20% had one in any assay.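 Plates (96-well) were seeded with cells, treated with compound at one concentration, and incubated for 48 hours before percent growth was determined.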 Unmarked numbers belong to inactive results. Rule for the calls: active = growth percent below 10; inactive = the rest.

Tested on: HL-60(TB) leukemia
Experiment: NCI-60 one-dose screen, 48 h (100 = growth as untreated, 0 = no growth, -100 = all killed)
Conditions: 10 µM unless noted

Compound	growth [%]
Cc1ccc(-c2nc(C(Cl)Cl)n3nc(-c4ccccc4)cc3n2)cc1	61.3
CCCCNc1nc(NC(C)(C)C)nc(NC(C)(C)C)n1	36.6
COc1cc2ncnc(Nc3ccc(C(=O)/C=C/c4ccc(C(F)(F)F)cc4F)cc3)c2cc1OC	85.9
